Most compounds without a hit are left out; they make up all but 22% or so of the library.
CYP2C19 inhib – blockers of cytochrome P450 2C19 activity – biochemical, luminescence, ADME assay, primary screen | 21% of 96,000 active | inhibition, % at 5 µM | P33261 | CYP2C19 Supersomes, luciferin-H EGE luminescence, 30 min;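 active means CYP2C19 inhibition above a set limit at 5 µM in the primary screen, cut at about 50% in these data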;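 further: plate controls were negative control wells for no effect and 2.5 mM tranylcypromine positive control for full effect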
CYP2C19 act – human CYP2C19 activators, primary screen, biochemical, luminescence; recombinant CYP2C19, luciferin-H EGE luminescence; active compounds read high; 0 = fully inhibited enzyme, 1 = untreated enzyme; activation factor at 5 µM; 96,000 tested, under 10 active; AID 1025, 2008;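 active means activation factor of at least 2 at 5 µM in the primary screen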;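 further: 0 = wells with 2.5 mM tranylcypromine and 1 = vehicle-only wells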
CYP2C9 act – human CYP2C9 activators, primary screen, biochemical, luminescence; Cytochrome P450 2C9 (Homo sapiens), P11712; recombinant CYP2C9, luciferin-H conversion; active compounds read high; factor 1 = untreated enzyme, 0 = blocked; activation factor at 5 µM; 1.4% of 96,000 active; AID 1024, 2008;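 active means activation factor of 2 or more for CYP2C9 at a 5 µM dose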;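 further: 0 = sulfaphenazole-blocked wells and 1 = vehicle-only wells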
Target sequence (P11712 whole entry, looked up): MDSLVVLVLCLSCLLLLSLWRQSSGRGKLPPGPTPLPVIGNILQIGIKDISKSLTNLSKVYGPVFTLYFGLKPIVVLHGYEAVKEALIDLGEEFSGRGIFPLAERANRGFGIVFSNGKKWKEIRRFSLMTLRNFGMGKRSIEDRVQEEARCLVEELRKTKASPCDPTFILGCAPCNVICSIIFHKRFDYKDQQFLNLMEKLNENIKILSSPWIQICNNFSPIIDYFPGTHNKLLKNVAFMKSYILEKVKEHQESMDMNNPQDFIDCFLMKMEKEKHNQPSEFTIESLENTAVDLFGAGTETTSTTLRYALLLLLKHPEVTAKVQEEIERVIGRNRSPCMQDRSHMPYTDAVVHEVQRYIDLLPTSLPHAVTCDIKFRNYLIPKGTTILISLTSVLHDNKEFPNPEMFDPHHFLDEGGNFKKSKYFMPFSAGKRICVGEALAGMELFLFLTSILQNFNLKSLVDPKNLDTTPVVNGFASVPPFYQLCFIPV
Measles CPE – compounds protecting cells from measles virus cytopathic effect, primary screen, measles RdRp inhibitor project, single point, MLSMR library, absorbance. Measles virus-infected cells, CPE protection. protection (pct of control), % at 4 µM. 1.5% of 140,000 active; in the data active means protection mostly above about 24%, no sharp cut-off; inactive means mostly below about 26%
CYP2C9 inhib – blockers of cytochrome P450 2C9 activity – biochemical, luminescence, ADME assay, primary screen; P11712; CYP2C9 Supersomes, luciferin-H conversion; inhibition, % at 5 µM; 20% of 96,000 active; AID 777, 2007;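 active means blocking of liver enzyme CYP2C9 beyond about 50% at 5 µM, limit read from the data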
An asterisk follows results filed as active.

How did O=C(CSc1nnc(COc2ccccc2)n1Cc1ccco1)NCc1ccco1 do in these assays?
CYP2C19 inhib: 58*; CYP2C19 act: 0.4; CYP2C9 act: 0.2; Measles CPE: 4; CYP2C9 inhib: 78*

How did COc1cccc(OC)c1C(=O)N1CCN(Cc2ccccc2C(F)(F)F)CC1 do in these assays?
CYP2C19 inhib: 94*; CYP2C19 act: 0.1; CYP2C9 act: 0.1; Measles CPE: 10; CYP2C9 inhib: 91*

How did C=CCn1c(SCc2nc3scc(-c4ccccc4)c3c(=O)[nH]2)nnc1-c1ccccc1F do in these assays?
Measles CPE: 32

How did COC(=O)c1ccc(NC2=CC(=O)CC(C)(C)C2)cc1 do in these assays?
CYP2C19 inhib: 29; CYP2C19 act: 0.7; CYP2C9 act: 0.5; Measles CPE: 9; CYP2C9 inhib: 51*

How did COc1ccc(C(=N/O)/C(=N/O)c2ccc(OC)cc2)cc1 do in these assays?
CYP2C19 inhib: 60*; CYP2C19 act: 0.4; CYP2C9 act: 0.7; Measles CPE: 1; CYP2C9 inhib: 27

How did COc1cc2c(cc1OC)CN(CC(=O)Nc1ccc(C)cc1)CC2 do in these assays?
CYP2C19 inhib: 65*; CYP2C19 act: 0.4; CYP2C9 act: 0.4; Measles CPE: 4; CYP2C9 inhib: 60*

Results for Nc1nnnn1/N=C/c1ccc(N2CCCCC2)c([N+](=O)[O-])c1 ?
Measles CPE: 4

Results for COc1ccc(OC)c(S(=O)(=O)N(C)CC(=O)Nc2ccc3c(c2)OCO3)c1 ?
CYP2C19 inhib: 83*; CYP2C19 act: 0.2; CYP2C9 act: 0.1; Measles CPE: 29; CYP2C9 inhib: 87*

Results for CCNC(=S)NNC(=O)c1cc(-c2cc(C)ccc2C)nc2ccccc12 ?
CYP2C19 inhib: 26; CYP2C19 act: 0.7; CYP2C9 act: 0.3; Measles CPE: 6; CYP2C9 inhib: 66*

What do the screens show for `O=C(Nc1sccc1C(=O)NCc1ccco1)c1cccnc1`?
CYP2C19 inhib: 24; CYP2C19 act: 0.8; CYP2C9 act: 0.1; Measles CPE: 24; CYP2C9 inhib: 90*

What do the screens show for `COc1ccc(Cn2nnnc2C(c2cc3cc(C)ccc3[nH]c2=O)N2CCOCC2)cc1` (stereo not drawn)?
CYP2C19 inhib: -6; CYP2C19 act: 1.1; CYP2C9 act: 1; Measles CPE: 8; CYP2C9 inhib: 5

Results for O=C(CCCN1C(=O)c2ccccc2C1=O)Nc1sc2c(c1C(=O)NCc1ccco1)CCC2 ?
CYP2C19 inhib: 65*; CYP2C19 act: 0.4; CYP2C9 act: 0; Measles CPE: 2; CYP2C9 inhib: 96*

Results for O=C(c1cc2c(s1)CCCC2)N1CCN(C(=O)C2CCCO2)CC1 (stereo not drawn) ?
CYP2C19 inhib: 41; CYP2C19 act: 0.6; CYP2C9 act: 0.9; Measles CPE: 22; CYP2C9 inhib: 6

Results for COCc1nnc(SCC(=O)NC(C)c2ccccc2)n1-c1ccccc1 (stereo not drawn) ?
CYP2C19 inhib: 59*; CYP2C19 act: 0.4; CYP2C9 act: 0.4; Measles CPE: 8; CYP2C9 inhib: 55*

How did CN(C)/N=C/c1ccc(Sc2ccc([N+](=O)[O-])cc2[N+](=O)[O-])o1 do in these assays?
Measles CPE: 7

What do the screens show for `O=C(CSc1ccc(Cl)cc1)Nn1cnnc1`?
CYP2C19 inhib: 87*; CYP2C19 act: 0.1; CYP2C9 act: 0.2; Measles CPE: 17; CYP2C9 inhib: 82*

Results for CCc1cc2c(SCC(=O)c3ccc(Cl)s3)ncnc2s1 ?
CYP2C19 inhib: 82*; CYP2C19 act: 0.2; CYP2C9 act: 0.2; Measles CPE: 7; CYP2C9 inhib: 82*

Results for CCCc1[nH]nc2c1C(c1cccc(OC)c1)C(C#N)=C(N)O2 (stereo not drawn) ?
CYP2C19 inhib: 73*; CYP2C19 act: 0.3; CYP2C9 act: 0.2; Measles CPE: 7; CYP2C9 inhib: 76*

What do the screens show for `CCOc1ccc(-n2c(-c3ccccc3)nnc2-c2ccccc2)cc1`?
Measles CPE: 6

Results for CCOC(=O)C1CCN(c2nc3ccccc3nc2C(C#N)C(=O)OC(C)COC)CC1 (stereo not drawn) ?
CYP2C19 inhib: 61*; CYP2C19 act: 0.4; CYP2C9 act: 0.4; Measles CPE: 7; CYP2C9 inhib: 63*

Screening results as filed in PubChem.
